Compound activity from PubChem BioAssay.
15-hLO inh – qHTS Assay for Inhibitors of 15-hLO (15-human lipoxygenase). Polyunsaturated fatty acid lipoxygenase ALOX15 (Homo sapiens), P16050. purified 15hLO-1, xylenol orange hydroperoxide absorbance. Potency, µM (series often up to 57.1 µM), without a hit: at the top dose activity change, negative = inhibition, usual class: inhibitors. actives 1.4% (n = 74,000). AID 887, 2007; further: on the % scale 0 is the no-effect control and ±100 the full control effect; nearly all actives have a fitted effect of over 55% in size
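Compounds were preincubated 15 min at room temperature with 40 nM purified human enzyme (25 mM Hepes pH 7.5, 0.01% Triton X-100); 50 uM arachidonic acid reacted 6 min. Fe-xylenol orange detection, 30 min, absorbance ratio 573/405 nm.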
TSHR ag – qHTS Assay for Agonists of the Thyroid Stimulating Hormone Receptor. AID 926, 2007. HEK293-CNG-TSHR cells (CNG channel as cAMP sensor), membrane potential dye, cAMP. actives 0.48% (n = 73,000). Potency, µM (series often up to 57.1 µM), inactives show top-dose activation, hits mostly activators. Thyrotropin receptor (Homo sapiens), P16473; active means well fitted activation curve with a large enough effect in the main read-out, with a control signal flat, not every such curve was filed as active; inconclusive means small, poorly fitted or top-dose-only effect, or a change in a side signal; inactive means no such curve, though single readings can be large or run the other way; % of control where 0% means no effect;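 further: the control signal comes from parental cells without the receptor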
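cAMP rise detected as CNG-channel membrane depolarization by fluorescent dye (emission 590 nm), 30 min after compound, following 60 min dye loading containing 100 uM RO 20-1724 at room temperature. Cells: TSHR/CNG HEK 293, with parental CNG HEK 293 as control.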
PK Bst – Pyruvate Kinase; actives 1.2% (n = 51,000); purified pyruvate kinase, luminescence ATP production; ribose 5-phosphate activator present at AC10; AID 361, 2006; Potency, µM; in the data active means potency below about 11 µM; inconclusive means mostly about 12 µM to 25 µM;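 the screen sought inhibitors and activators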;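 further: scaled between full activation by ribose 5 phosphate and full inhibition by luteolin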
HEK293 cAMP ctrl – qHTS Assay for Agonists of the Thyroid Stimulating Hormone Receptor: Activators of Intracellular cAMP Concentrations in Parental HEK 293; parental HEK293 CNG cAMP sensor, membrane potential fluorescence; Potency, µM (top dose mostly 57.1 µM), for the others: at the top dose activation, usual class: activators; actives 2.5% (n = 73,000); AID 938, 2007; further: % of control where 0% means no effect; nearly all actives have a fitted effect of over 55% in size
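Parental HEK 293 cells stably expressing a modified CNG channel (no TSHR) report cAMP rise as membrane depolarization. Membrane potential dye with 100 uM RO 20-1724 was loaded for 60 min at room temperature, then compound added for 30 min; fluorescence read at 590 nm.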
Tau filament bind – qHTS Assay for Tau Filament Binding; Potency, µM (top dose mostly 57.1 µM), inactives show top-dose activity change, negative = inhibition; recombinant tau filaments, thioflavin S fluorescence, 15 h; filaments grown with octadecylsulfate alongside compound; AID 596, 2007; actives 2% (n = 71,000); Microtubule-associated protein tau (Homo sapiens), P10636;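 further: on the % scale 0 is the no-effect control and ±100 the full control effect; actives lower thioflavin S fluorescence by blocking filaments or displacing dye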
Target sequence (P10636 whole entry, looked up): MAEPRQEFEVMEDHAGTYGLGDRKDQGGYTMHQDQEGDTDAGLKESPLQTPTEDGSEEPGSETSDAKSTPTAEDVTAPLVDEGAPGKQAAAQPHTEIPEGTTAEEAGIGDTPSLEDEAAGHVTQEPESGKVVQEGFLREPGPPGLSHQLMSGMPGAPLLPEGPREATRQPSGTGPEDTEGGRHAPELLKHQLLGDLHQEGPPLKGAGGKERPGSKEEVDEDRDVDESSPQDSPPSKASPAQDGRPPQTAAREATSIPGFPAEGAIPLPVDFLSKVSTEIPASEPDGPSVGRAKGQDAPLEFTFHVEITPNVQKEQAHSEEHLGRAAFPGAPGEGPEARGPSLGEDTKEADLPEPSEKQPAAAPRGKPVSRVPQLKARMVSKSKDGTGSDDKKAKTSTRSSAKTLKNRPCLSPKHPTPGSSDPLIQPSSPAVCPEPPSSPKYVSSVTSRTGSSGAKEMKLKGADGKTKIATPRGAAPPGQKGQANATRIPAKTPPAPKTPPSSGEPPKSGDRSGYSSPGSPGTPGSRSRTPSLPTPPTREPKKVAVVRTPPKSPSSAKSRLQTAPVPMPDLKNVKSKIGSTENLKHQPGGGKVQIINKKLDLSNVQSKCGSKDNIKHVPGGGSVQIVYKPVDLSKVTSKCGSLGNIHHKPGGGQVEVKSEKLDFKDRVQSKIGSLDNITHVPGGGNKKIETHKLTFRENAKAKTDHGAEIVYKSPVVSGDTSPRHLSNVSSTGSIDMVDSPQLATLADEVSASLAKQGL
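Recombinant tau protein (human, 1 uM final) plus 30 uM ODS in HEPES pH 7.4 with NaCl, DTT and thioflavine S. Compound present from the start; fluorescence at 510 nm after 15 h, 37 C.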
FLuc inh – qHTS Assay for Inhibitors of Firefly Luciferase; actives 2.2% (n = 72,000); purified firefly luciferase, luminescence, 8 min; Potency, µM (highest dose often 57.1 µM), for the others: at the top dose activity change, negative = inhibition, most hits filed as inhibitors; further: on the % scale 0 is the no-effect control and ±100 the full control effect; nearly all actives have a fitted effect of over 40% in size
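qHTS concentration-response profiling: light output of P. pyralis luciferase with luciferin and 10 uM ATP, imidazole buffer pH 7.2. Read by luminescence after 8-min room-temperature incubation.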
An asterisk follows results filed as active; i = inactive; ? = inconclusive; / = not tested or not shown; ! = not active in a repeat; [ ] = dose if it differs, or a comment. Hits are enriched below; roughly 7.8% of the tested compounds scored in any of these assays. Unless noted, the call rests on the fitted dose curve; in most records, active means well fitted curve in the direction sought with a large enough effect; inconclusive means small, poorly fitted or top-dose-only effect, or another doubt; inactive means no such curve, though single readings can be large; an effect the other way counts as inactive or inconclusive. Potency means the concentration at half of the fitted maximal effect.

SMILES	15-hLO inh	TSHR ag	PK Bst	HEK293 cAMP ctrl	Tau filament bind	FLuc inh
N#[N+]c1ccc(Nc2ccccc2)cc1	-1.4%[11.4 µM]	-1.9%[11.4 µM]	/	0.8%[11.4 µM]	8.4%[11.4 µM]	-0.1%[11.4 µM]
Cc1ccccc1-c1nc(NC2CCNCC2)c2ccccc2n1	-28.8%	-0.7%	/	5.8%	-10.8%	3.0%[2.29 µM]
O=c1c2ccccc2sn1-c1ccc(S(=O)(=O)N2CCCC2)cc1	0.1µM*	2.4%	>57	-6.9%	0.7%	0.1%
O=C(Nc1ncc(Cc2ccccc2)s1)c1cccs1	5.5%	-7.6%	?	-13.2%	10.9%	10µM*
Oc1cccc(O)c1O	12.6µM*	1.8%	/	4.7%	-3.8%	/
COc1cccc(C(=O)Nc2ccc(NC(=O)C(C)(C)C)cn2)c1	-2.1%	-0.7%	3.74*	7.1%	-5.8%	3.98µM*
Cc1[nH]c(N)nc(=S)c1CCC(=O)O	8.3%[11.4 µM]	-2.4%[11.4 µM]	/	9.8%[11.4 µM]	-2.6%[11.4 µM]	0.1%[11.4 µM]
C=CCC(O)CC1C2C(CC(O)CC=C)C3C1C3C2OC(C)(C)C (stereo not drawn)	2.7%[11.4 µM]	?	/	?	/	/
COc1ccc(-c2cc(N3CCCC3)n3ncnc3n2)cc1	-25.4%	10.0%	9.21*	24.7%	43.0%	1.8%
COC(=O)N1[C@H](C)C=C[C@]1(Cc1ccccc1)C(=O)NCc1ccc(N(C)C)cc1	20µM*	2.7%	/	19.9%	-18.4%	/
Cc1cc(=O)n2[nH]c(N3C(=O)CCC3=O)nc2n1	/	/	>25.6	/	/	0.0%[25.5 µM]
COc1ccc(N2CCN(C(=O)CSc3ncccc3-c3nc4ccccc4[nH]3)CC2)cc1	-10.1%	5.1%	/	4.1%	?	12.6µM*
COCCn1c(=O)c(-c2ccc(Cl)cc2)nc2cnc(Nc3ccccc3)nc21	-2.0%	-1.6%	/	24.1%	386.3%	0.6%[11.4 µM]
CCOc1ccc(-c2nnc3sc(COc4ccc(Cl)cc4)nn23)cc1	-30.7%	?	>57	25.1µM*	24.7%	-2.1%
COCC(C)n1c(C)cc(C(=O)COC(=O)c2c(NC(C)=O)sc(C)c2C)c1C (stereo not drawn)	-3.0%	12.6µM*	>57	4.1%	6.2%	1.6%
Cc1noc(C)c1-c1cncnc1N(C)Cc1ccco1	17.6%	?	/	?	4.4%	1.2%[2.29 µM]
CCOC(=O)c1nn(-c2cc(C(=O)OC)cc(C(=O)OC)c2)cc1O	-2.1%	-2.5%	>57	-8.5%	3.6%	1.6%
c1ccc2c(c1)C(=NCC1CCCO1)NC2=NCC1CCCO1 (stereo not drawn)	0.0%	-2.8%	>57	-0.9%	-19.8%	3.4%
C[C@H](C(=O)c1ccccc1)[C@@H](c1ccccc1)N1CCOCC1	-0.1%[11.4 µM]	?	/	?	1.5%[11.4 µM]	3.3%[11.4 µM]
Cc1cc2c(nc1C)CCCCN2C[C@H](C)O/N=C\[C@@H](C)[C@H](OCc1ccccc1)C(C)C	11.6%[11.4 µM]	24.5%[11.4 µM]	/	18.2%[11.4 µM]	/	0.8%[11.4 µM]
COc1cc2c(cc1OC)[C@@H]1C(=O)c3ccc4c(c3O[C@@H]1CO2)C=CC(C)(C)O4	-5.7%[25.6 µM]	?	/	20µM*	1.6%	1.2%
COC(=O)CCC(=O)Nc1ccc(NC(=O)CCC(=O)OC)cc1	2.5%	-1.9%	/	0.9%	/	/
C=CCNc1nc2c3ccccc3n(C(C)=O)c2s1	?	9.1%	i	-8.3%	-1.4%	20µM*
CCOc1nc(-c2ccc(OC)cc2)ccc1-c1noc(C)n1	-13.3%	13.8%	i	25.1%	221.3%	-1.0%
CC(=O)Oc1cc(OC(C)=O)c2c(=O)cc(-c3ccc(OC(C)=O)c(OC(C)=O)c3)oc2c1	-13.6%[25.6 µM]	-6.1%	/	-10.5%	?	-9.3%[11.4 µM]
CC(c1ccco1)N(C(=O)COc1ccc(Cl)cc1Cl)c1ccccn1 (stereo not drawn)	4.4%	?	/	25.1µM*	9.7%	?
Cc1ccc(NCCNc2ccc(C)cc2)cc1	15.8%	-5.5%	>57	-2.7%	3.1%	0.3%
O=C(O)c1cc(/C=N\O)ccc1OCc1ccccc1	-9.1%	-0.2%	>57	-2.7%	-3.1%	-1.0%
O=C(O)c1ccc(Cc2ccccc2C(=O)O)cc1	-8.7%[11.4 µM]	-64.1%[11.4 µM]	/	12.2%[11.4 µM]	-4.2%[11.4 µM]	1.9%[11.4 µM]
Clc1ccc(OCc2nn3c(-c4ccco4)nnc3s2)cc1	-8.4%	?	/	?	45.2%	2.4%
